Assay outcomes from PubChem BioAssay.
NRP1-CendR mod = modulators of CendR peptide binding to human neuropilin-1 | O14786 | FAM-RPARPAR peptide binding to NRP-1, fluorescence polarization | inhibition, % at 25 µM | 360,000 compounds, 0.85% hits | AID 602438;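 active = inhibition or corrected inhibition above about 18%, plus a signal ratio from 0.5 to 1.5, limit read from the data, passing the limit was not always enough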
PABP1 MLLE inh = inhibitors of microRNA-mediated deadenylation, human PABP1 MLLE binding. P11940. GST-MLLE / FITC-PAM2 fluorescence polarization. inhibition, % at 20 µM. 360,000 compounds, 0.36% hits. AID 588489; in the data active = inhibition above about 35%, passing the limit was not always enough;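 note: plate controls were DMSO wells with GST-MLLE for no effect and wells lacking GST-MLLE protein for full effect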
Target sequence (P11940 whole entry, looked up): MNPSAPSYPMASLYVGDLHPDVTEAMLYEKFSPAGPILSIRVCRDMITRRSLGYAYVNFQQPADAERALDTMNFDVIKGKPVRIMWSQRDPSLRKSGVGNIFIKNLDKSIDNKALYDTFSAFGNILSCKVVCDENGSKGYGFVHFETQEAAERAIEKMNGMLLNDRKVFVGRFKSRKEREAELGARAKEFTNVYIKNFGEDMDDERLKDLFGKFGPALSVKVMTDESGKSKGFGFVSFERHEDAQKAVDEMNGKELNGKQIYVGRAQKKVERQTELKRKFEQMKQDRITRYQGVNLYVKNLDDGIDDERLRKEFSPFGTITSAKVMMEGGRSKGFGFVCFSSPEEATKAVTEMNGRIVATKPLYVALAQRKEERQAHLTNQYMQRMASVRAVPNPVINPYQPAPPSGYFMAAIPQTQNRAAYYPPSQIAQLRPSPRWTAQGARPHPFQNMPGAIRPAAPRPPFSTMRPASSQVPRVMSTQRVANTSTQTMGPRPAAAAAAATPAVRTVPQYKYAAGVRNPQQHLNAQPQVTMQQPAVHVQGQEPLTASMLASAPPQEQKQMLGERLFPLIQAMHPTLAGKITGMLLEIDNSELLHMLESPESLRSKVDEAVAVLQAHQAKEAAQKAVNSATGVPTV
PABP polyA inh = blocks human PABP binding to poly(A) RNA. inhibition, % at 35 µM. AID 2014. fluorescence polarization. 290,000 compounds, 1% hits;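 note: calls also rest on retests at 20 µM and on dose response follow-up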
eIF4H inh = inhibitors of RNA binding by human eIF4H; Q15056; eIF4H fluorescence polarization binding assay; inhibition, % at 35 µM; 290,000 compounds, 0.94% hits;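 note: calls also rest on retests at 20 µM and on dose response follow-up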
* hit, by the source's call; ? = inconclusive; nt = no result given; + = active, no number. Compounds with a hit are over-represented: about 2.1% of the library has one in this group of screens. Unless noted, the rule behind the calls is not given here.

SMILES	NRP1-CendR mod	PABP1 MLLE inh	PABP polyA inh	eIF4H inh
COC(=O)c1ccccc1NC(=O)c1ccc2nccnc2c1	-31.3	-21.1	+	54.5
O=C(NCc1ccc(Cl)cc1Cl)Nc1nc([C@@H]2O[C@H](CO)[C@@H](O)[C@H](O)[C@H]2O)cs1	-9.3	-0.9	nt	nt
CCOC(=O)C1(C)CCCN(C(=O)c2ccc3ccccc3c2)C1 (stereo not drawn)	-0.8	12.7	nt	nt
O=C(O)c1cccc(-n2cccc2/C=N/O)c1	10.3	12.8	63.1*	91.8*
C[C@H](NC(=O)c1ccccc1)C(=O)N1CCN(Cc2ccc3c(c2)OCO3)CC1	-8.6	-14.2	nt	nt
CCCCCn1c(N)c(-c2nc3ccccc3o2)c2c([N+](=O)[O-])nn(C)c(=O)c21	0.7	1.1	-1.5	74.2*
Cc1cc(C)nc(SCc2cn3c(C)cccc3n2)n1	10.5	6.2	-3.8	-6.9
Cc1cccc(NC(=O)CSc2nc3sc(C)cc3c(=O)n2C)c1	18.7*	-5.2	nt	nt
CN(C)CCCN1C(=O)c2cccc3c(Br)ccc(c23)C1=O	24.8*	56.9*	5.3	30.6
CC1(OC(=O)C2CCCC2)C(=O)C=C2C=C(c3ccsc3)N(Cc3ccccc3)C=C2C1=O (stereo not drawn)	-2.0	9.0	22.0	32.6
Cc1csc(NC(C)c2nc3cc(C(F)(F)F)ccc3n2CCOCCO)n1 (stereo not drawn)	32.9*	-77.9	nt	nt
CC(=O)c1cc(-c2ccccc2)[nH]c1N1CCOCC1	16.9	44.1*	1.9	11.5
CC1(C(=O)NCc2ccccc2)CSCC(=O)N1CCc1c[nH]c2ccccc12 (stereo not drawn)	-1.2	nt	nt	nt
Cc1ccc(NS(=O)(=O)c2ccc3[nH]c(=O)oc3c2)cc1Cl	-13.7	-10.3	nt	nt
Cc1cc(=O)oc(C)c1C(=O)Nc1ccc2nsnc2c1	27.0*	-3.0	-1.8	6.0
Cc1nc(SCC(=O)NCC2CCCO2)c2c(C)c(C)sc2n1 (stereo not drawn)	21.4	-15.3	nt	nt
O=C1CCCCN1CCc1c[nH]c2ccccc12	0.8	-4.3	19.0	2.5
O=C(COC(=O)CN1C(=O)NC2(CCCC2)C1=O)NCc1ccc(Cl)cc1Cl	8.4	1.9	nt	nt
Cc1nc(SCc2ccc(C(=O)O)cc2)nc2c1CCCC2	41.8*	1.8	-6.7	-7.6
CCN(CC)CCCNc1cc(C)c(C#N)c2nc3ccccc3n12	-94.3	1.2	nt	nt
O=C1C=CC(O)C2(CO)OC12 (stereo not drawn)	-10.3	16.5	nt	nt
CSc1ccc(/C=C/C(=O)OCC(=O)N2CCN(c3ccccc3)CC2)cc1	8.6	-9.7	nt	nt
O=C1c2ccccc2C(=O)c2c1cccc2N(CCO)CCO	15.6	41.1*	?	?
Cc1ccc(-c2nnn(CC(=O)N(c3cccc(F)c3)C(C(=O)NC(C)(C)C)c3ccco3)n2)o1 (stereo not drawn)	43.5*	1.6	-3.4	-6.7
CN(CCC(=O)c1ccccc1)CCC(=O)c1ccccc1	-5.8	43.9*	0.1	1.1
SMILES	NRP1-CendR mod	PABP1 MLLE inh	PABP polyA inh	eIF4H inh
Cc1cc(NCCCN2CCOCC2)n2c(nc3ccccc32)c1C#N	-12.9	-13.1	84.7*	79.5*
CC(=O)[C@H]1CC[C@H]2[C@@H]3CCC4=CC(=O)CC[C@]4(C)[C@H]3[C@H](O)C[C@]12C	8.8	-4.3	-1.5	-10.1
C=CCC1(CC=C)CCCN1Cc1nc(COc2ccccc2)no1	-30.0	-30.6	5.7	59.3*
Cc1ccc2nc(N3CCN(C)CC3)c(C=O)c(=O)n2c1	21.6*	21.3	?	?
COc1cccc(NC(=S)Nc2cc(C)cc(C)n2)c1	0.5	45.3*	0.8	-4.5
Cc1cc(NC(=O)COc2ccccc2)ccc1Cl	-3.8	-5.9	-4.1	1.9
Cc1c(CC(=O)O)c(=O)oc2cc3occ(-c4ccccc4)c3cc12	43.5*	-0.4	12.2	-7.9
C=CCn1c(C)cc(C(=O)CSc2nc3ccccc3o2)c1C	-8.2	-13.5	79.3*	70.3*
COc1cccc(CNC(=O)c2ccc(S(=O)(=O)N3CCOCC3)cc2)c1	0.8	11.8	nt	nt
Cc1cc(=O)oc(C)c1C(=O)Nc1ccc2ncccc2c1	-16.8	42.3	118.6	125.1*
O=C1CCCN1CCc1cccc2ccccc12	23.4*	4.5	nt	nt
COc1ccccc1-c1nnc(SCC(=O)NC2CCS(=O)(=O)C2)n1N (stereo not drawn)	22.1*	-11.2	-0.4	-0.8
Cc1cc(NC(=O)CSc2nc3cc(Cl)ccc3s2)no1	-10.4	-0.6	-2.7	-7.6
CCc1cc(C(=O)c2ccccc2OC)c(N)s1	0.9	37.4*	-2.3	-4.8
O=S(=O)(Cc1ccccc1)Nc1ccc(Br)cn1	9.8	-0.5	-0.2	-8.8
O=C1/C(=C/c2cccs2)SC(=S)N1CCCC(=O)N(CCO)c1ccccc1	5.4	9.5	6.8	-0.3
COc1ccc(OCC(=O)O/N=C(\N)Cc2ccc(Cl)cc2)cc1	4.6	-9.4	-4.5	1.9
CCCNC(=O)[C@H]1N2C(=O)c3c(ccc(OC)c3OC)C2SC1(C)C (stereo partly drawn)	28.3*	36.0	-2.5	-3.8
CCCN1C[C@H](CSC)C[C@@H]2c3cccc4[nH]cc(c34)C[C@H]21	8.9	20.4	2.0*	100.5*
CCOC(=O)c1sc(-c2ccc(F)cc2)cc1N	3.5	7.5	3.0	-13.6
Cc1ccc(/C=N/NC(=O)c2nnn(-c3nonc3N)c2C)o1	20.2*	9.5	-18.2	-5.7
COc1ccc(-c2c(-c3cccc(C)c3)oc3ccc(-c4ccc5c(c4)OCO5)cc23)cn1	7.0	3.3	nt	nt
COc1cc(NCCCCC(C)N)c2nccc(C)c2c1 (stereo not drawn)	8.7	-1.1	nt	nt
CCC1(c2ccc(F)cc2)NC(=O)N(CC(=O)Nc2cccc(S(=O)(=O)N3CCCCC3)c2)C1=O (stereo not drawn)	31.0*	-10.0	nt	nt
Cc1nnc(NC(=O)C2CCN(S(=O)(=O)c3ccc(F)c(F)c3)CC2)o1	-4.3	-7.9	nt	nt
N#Cc1c(Nc2cccc(F)c2)sc2c(O)cc(=O)[nH]c12	-110.7	-83.9	+	55.7*
Fc1ccc(F)c(CNc2ncnc3cc(Cl)ccc23)c1	-12.2	-6.6	-0.7	-1.8
CCOc1ccc2c(c1)OC1(CCC(C)C1)CC2=O (stereo not drawn)	27.7*	-7.7	nt	nt
